Data from the supplement of paper PMC10338343.
± gives the standard deviation. Over roughly 8,200 sequences, “pre-steady-state target cleavage rate” has its median near 0.024; the highest 2% begin near 1.3. The list comes from a sample in which the highest values are over-represented; it also holds similar and randomly drawn sequences.

System: MIWI (PIWIL1) piRISC loaded with L1MC piRNA (30 nt)
Assay: pre-steady-state target cleavage rate (min^-1); MIWI and MILI are mouse PIWI proteins and EfPiwi is from a freshwater sponge; tags in brackets are library labels; higher = faster piRNA-guided slicing of the target
Details: guide: L1MC piRNA 5'p-UAACUAAAUACUAUGCAAGCUGUAGGUCCU
Outline: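 A transcribed, DNA-blocked target RNA library (0.1 nM) and 1 nM active affinity-purified piRISC bearing one synthetic guide were incubated in HEPES–potassium acetate buffer at 33 °C for 0–8 or 0–960 min, either with or without 500 nM GTSF1 partner protein. Uncleaved targets were sequenced, normalised to depth and to weakly complementary targets, and pooled over three trials, with k3 capped at 0.0001 min^-1. The pre-steady-state cleavage rate was derived with a burst-and-steady-state fit.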

[1] = auxiliary factor: 500 nM mouse GTSF1
[2] = auxiliary factor: none (no GTSF1)

Sequence	pre-steady-state target cleavage rate [1]	pre-steady-state target cleavage rate [2]
UCCUGCUACAGCUUGGUUAGUAUUUACAAA	0.0104 ± 0.0047	–
UCCUCCUACAGCAUGCAUAGUAUUUAGAAA	0.485 ± 0.066	–
UCCUGGCACAGCUUGCAUAGUAUUUAGUUA	0.456 ± 0.081	0.0452 ± 0.011
UCCUGGAUGUGCUUGCAUAGUAUUUAUGUUA	0.202 ± 0.026	0.0215 ± 0.0052
UCCUGCAUCAGCUUGCAUAGUAUUUAGUUA	1.2 ± 0.066	0.0666 ± 0.014
UCCUGCUACAGCUUGCAAAGUAUUUAGUUA	0.619 ± 0.037	0.03 ± 0.0055
UGGACCUACAGCUUGCAUAGUAUUUCGUUA	0.411 ± 0.054	0.0397 ± 0.0067
UCGACCUACAGCUUGCAUAGUAUUUUGUUA	0.921 ± 0.043	0.0471 ± 0.0091
UCCACCAACAGCAUGCAUAGUAUUUAGUUA	0.943 ± 0.032	0.0211 ± 0.0046
AGGUCCUACAGCUUGCAAAGUAUUUAGUUA	1.35 ± 0.043	0.0532 ± 0.01
UCCUGGAUGUGCUUGGAUAGUAUUAAGUUA	0.0897 ± 0.022	0.00634 ± 0.0041
AGGACCAACAGCAUGCAUAGUAUUUAGUUA	1.39 ± 0.048	0.0703 ± 0.016
UCGACCUACAGCUUCCAUAGUAAUUAGUUA	0.0526 ± 0.017	–
UCCACCUACAGCUUGCAUAGUAUUUGGUUA	0.555 ± 0.038	0.0358 ± 0.0079
UCCUGCUUCAGCUUGCAUAGUAUUUAGUUA	1.19 ± 0.051	0.0684 ± 0.012
UCCUGCUUGUGCUUGCAUAGUAUUUAGUAA	0.133 ± 0.019	0.0144 ± 0.0036

Sequence	pre-steady-state target cleavage rate [1]	pre-steady-state target cleavage rate [2]
ACGACCUACAGCUUGCAUAGUAUUUAGAUA	0.62 ± 0.044	0.0521 ± 0.011
UGGACCUACAGCUAUGCAUAGUAUUUAGUUA	1.24 ± 0.11	0.0371 ± 0.0083
UCCACCUACAGCUUGCUUAGUAUAUAGUUA	0.357 ± 0.027	0.0111 ± 0.0025
UCCUGGAACAGCUUGCAUAGUAUUUGGUUA	0.781 ± 0.041	0.0538 ± 0.011
AGGUCCUACAGCAUGCAUAGUAUUUAGUUA	1.33 ± 0.062	0.107 ± 0.026
UCGACCUACAGCUAGGAUAGUAUUUAGUUA	1.29 ± 0.064	0.00874 ± 0.0021
UGGACCUACUGCUUGCAAAGUAUUUAGUUA	1.23 ± 0.059	0.0383 ± 0.0078
UCCACCUACACCUUGCAUAGUUUUUAGUUA	0.249 ± 0.032	0.0171 ± 0.0033
UGGAGGUACAGCUUGCAUAGUAUUUAGUUA	1.35 ± 0.064	0.0828 ± 0.015
UCGACCUACAGCUUGCAUAUAUUUAGUUA	0.489 ± 0.044	–
UCCUGCUACAGCUUGCAUACAAUUUAGUAA	0.0165 ± 0.008	–
UCGUACCUACAGCUUGCAUAGUAUUUAGUUA	0.909 ± 0.034	0.0778 ± 0.016
UCGUGGUACAGCUUGCAUAGUAUUUAGUUA	1.23 ± 0.038	0.0818 ± 0.014
UGGAGCUUCAGCUUGCAUAGUAUUUAGUUA	1.34 ± 0.048	0.0706 ± 0.01
UCCUGGUUCAGCUUGCAUAGUAUUUAGUUA	0.972 ± 0.042	0.0721 ± 0.016
